14 molecules from PubChem BioAssay can be followed below.

Assay [1] is described as follows: inhibitors of TNFa-induced NFkB p65 translocation, primary screen, imaging, HUVEC, MLSMR starter and 10KST1 sets (AID 438;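 active means inhibition above 20% together with a positive visual image hit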;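 further: compound added about 3h40 before a 20 min TNFalpha stimulation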;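 on inhibition: signal is the nuclear over cytoplasmic p65 intensity ratio per well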). Conditions: HUVEC TNFa-induced p65 nuclear translocation; cell count: measured here: nuclei count (cytotoxicity indicator), at 2.08 µM; inhibition: at 2 µM, stronger effect = higher value, 0% TNFa-plus-vehicle, 100% no-TNFa wells.
The nature of assay [2]: inhibitors of mutant huntingtin aggregation, primary screen, imaging, exon1htt(103Q)mCFP cells, high-content imaging (AID 483).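 Further: compound exposure lasted 3 days before fixation.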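 On nuclei count: percent of the per-plate median nuclei count of sample wells.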 The conditions noted are these: exon1htt(103Q)mCFP cell line, aggregate imaging, at 2 µM; inhibition of aggregation: stronger effect = higher value; nuclei count: measured here: cell count, toxicity.
A short description of assay [3]: inhibitors of E-selectin induction by TNFa, primary screen, imaging, HUVEC, immunofluorescence, MLSMR starter and 10KST1 sets (AID 487;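 active means visually confirmed hit in the image check and inhibition above 20%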;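 on inhibition: signal is fraction of cell area covered by stained E-selectin grains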;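 on nuclei count: 100% = median nuclei count of all wells on the same plate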). Conditions: HUVEC TNFalpha-induced E-selectin immunofluorescence imaging, at 2 µM; inhibition: stronger effect = higher value; nuclei count: measured here: cell number, toxicity.
Assay [4] addresses Voltage-gated potassium channel subunit beta-2 (Rattus norvegicus) (UniProt P62483). The assay is described as follows: KvBeta enzyme negative modulators, primary screen, biochemical, NADPH fluorescence (AID 622;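 active means fluorescence slope higher than the sample average by over 3 SD, cut at about -0.22 in these data, passing the limit was not always enough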;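 further: slope of raw intensity against log time taken from 70 to 1610 s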). The conditions noted are these: recombinant KvBeta, 4-cyanobenzaldehyde reduction, at 10 µM, stronger effect = higher value.
Assay [5] has the same target. Put plainly: KvBeta positive modulators, primary screen, biochemical, NADPH fluorescence (AID 623;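 active means NADPH fluorescence slope more negative than the mean of all samples by about 3 SD, 99.7% confidence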;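 further: fluorescence intensity change per second fitted from 20 to 320 s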). Conditions: Recombinant KvBeta, NADPH fluorescence decrease slope, 10 min; at 10 µM; stronger effect = lower value.
The target in assay [6] is Alpha-2C adrenergic receptor (Homo sapiens) (UniProt P18825). The assay is described as follows: modulators of alpha2C/GIRK thallium flux, primary screen, cell-based, HEK293 alpha2C/GIRK1/2 (AID 624;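 active means fluorescence slope after compound addition differing from the mean of all screened samples at 99.7% confidence, in either direction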;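 further: slope of fluorescence ratio to pre-addition baseline per second over 15 to 24 s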). The conditions noted are these: thallium flux BTC fluorescence, at 10 µM, actives lie on both sides.
A short description of assay [7]: inhibitors of Sendai virus-induced IRF3 signaling, primary screen, TLR/RLR signaling modifier project, cell-based, Sendai virus stimulus, luciferase, 10K MLSCN set (AID 602276;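 active means inhibition at or above 50% at 10 µM; inactive means inhibition below 50%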;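 further: firefly luciferase from ISG56 promoter only with Renilla not read in this screen; 0% = Sendai virus plus DMSO and 100% = medium plus DMSO without virus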). The conditions noted are these: HEK293 RL24 IRF3 luciferase reporter, at 10 µM, stronger effect = higher value.
The nature of assay [8]: inhibitors of poly I:C-induced TLR3 signaling, primary screen, cell-based, poly I:C stimulus, luciferase, 10K MLSCN set (AID 602277;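 active means inhibition of the reporter signal at or above 50%; inactive means inhibition below 50%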). The conditions noted are these: HEK293-TLR3 RL24 IRF3 luciferase reporter, at 10 µM, stronger effect = higher value. In general terms: In a reporter assay the amount or activity of a reporter protein is the signal.

Each structure is given as a SMILES string. Activity calls are given as the source filed them.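 How the source made its calls, unless noted: active means visual image review flags a hit and inhibition of aggregation exceeds 20%; inconclusive means visual hit but inhibition at or below 20%; inactive means no hit on visual image review.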

Sequence of Alpha-2C adrenergic receptor (Homo sapiens) (P18825 whole entry, looked up): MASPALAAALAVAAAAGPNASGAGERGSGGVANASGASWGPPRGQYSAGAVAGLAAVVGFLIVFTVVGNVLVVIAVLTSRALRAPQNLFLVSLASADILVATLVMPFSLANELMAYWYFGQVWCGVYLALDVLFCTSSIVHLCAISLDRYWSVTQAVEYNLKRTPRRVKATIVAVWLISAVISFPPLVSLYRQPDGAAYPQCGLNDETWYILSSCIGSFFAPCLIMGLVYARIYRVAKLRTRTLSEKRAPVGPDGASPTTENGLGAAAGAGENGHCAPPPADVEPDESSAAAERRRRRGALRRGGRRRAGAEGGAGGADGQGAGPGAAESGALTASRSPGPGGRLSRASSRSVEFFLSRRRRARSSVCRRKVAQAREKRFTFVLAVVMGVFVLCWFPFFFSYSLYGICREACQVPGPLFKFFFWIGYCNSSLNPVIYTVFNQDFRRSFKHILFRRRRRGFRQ
Sequence of Voltage-gated potassium channel subunit beta-2 (Rattus norvegicus) (P62483 whole entry, looked up): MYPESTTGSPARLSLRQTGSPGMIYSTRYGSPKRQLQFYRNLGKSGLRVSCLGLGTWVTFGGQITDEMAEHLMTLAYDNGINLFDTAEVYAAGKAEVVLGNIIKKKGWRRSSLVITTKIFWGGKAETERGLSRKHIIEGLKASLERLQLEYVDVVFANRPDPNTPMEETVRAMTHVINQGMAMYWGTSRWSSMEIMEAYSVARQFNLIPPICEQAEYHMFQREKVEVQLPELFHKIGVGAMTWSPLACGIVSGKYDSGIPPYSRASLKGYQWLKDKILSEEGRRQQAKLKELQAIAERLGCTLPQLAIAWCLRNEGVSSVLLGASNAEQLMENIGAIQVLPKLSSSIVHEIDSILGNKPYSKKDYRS

The term inhibition denotes the change of the read-out against control, counted positive when it falls. Regarding `CCOC(=O)c1cnc2c(OC)cccc2c1N1CCN(c2ccc(OC)cc2)CC1`, the cell count in assay [1] amounted to 158. The inhibition was -4.9% (inactive) in assay [1], 2.9% (inactive) in assay [3], 19.3% (inactive) in assay [7] and 24.8% (inactive) in assay [8]. The inhibition of aggregation in assay [2] is 16.9% (inactive). Moreover, the results for the nuclei count in assay [2] and in assay [3] were 72.9% and 80.4%, respectively. The fluorescence slope in assay [4] is -0.577 (inactive). Besides, the NADPH fluorescence slope in assay [5] is -4.5e-05 (inactive). Also, the slope in assay [6] is 0.00543 (inactive).
In the case of `Cc1noc(C)c1CSc1nnc2n(-c3ccccc3)c(=O)c3ccccc3n12`, in assay [1], the cell count turned out to be 342. The inhibition was -4% (inactive) in assay [1], -27.6% (inactive) in assay [3], 7.36% (inactive) in assay [7] and 20.9% (inactive) in assay [8]. Besides, the inhibition of aggregation in assay [2] was 12.7% (inactive). For the same molecule, the figures for the nuclei count in assay [2] and in assay [3] were 85.8% and 89.5%, respectively. In addition, in assay [4], the fluorescence slope was -0.411 (inactive). The NADPH fluorescence slope in assay [5] is -1e-05 (inactive). For the same molecule, in assay [6], the slope is 0.00571 (inactive).
As to `CCOC(=O)c1cccc(NC(=O)CSc2nnc(-c3cccnc3)n2C)c1`, the cell count in assay [1] was 505. In addition, the inhibition was -0.3% (inactive) in assay [1], -100% (inactive) in assay [3], 8.88% (inactive) in assay [7] and 10.4% (inactive) in assay [8]. In assay [2], the inhibition of aggregation is 8.9% (inactive). The nuclei count in assay [2] turned out to be 97.6%; in assay [3], 134%. In addition, the fluorescence slope in assay [4] is -0.285 (inactive). Further, the NADPH fluorescence slope in assay [5] is -5.6e-05 (inactive). The slope in assay [6] was 0.00612 (inactive).
Take `COc1cc(NC(=O)Nc2cccc(Cl)c2)c(OC)cc1NC(=O)CN1CCCCC1`: the cell count in assay [1] worked out at 709. For the same molecule, the inhibition in assay [1] was -15.2% (inactive); in assay [3] it was -45.1% (inactive); in assay [7], 14.5% (inactive); in assay [8], -1.73% (inactive). Also, the inhibition of aggregation in assay [2] was 1% (inactive). In addition, the values for the nuclei count in assay [2] and in assay [3] were 126% and 132%, respectively. For the same molecule, in assay [4], the fluorescence slope is -0.407 (inactive). Besides, the NADPH fluorescence slope in assay [5] is -4e-05 (inactive). The slope in assay [6] was 0.00392 (inactive).
`CN(C(=O)c1ccccn1)c1nnc(-c2cccnc2)s1`: in assay [1], the cell count came out at 622. The inhibition in assay [1] was -8.7% (inactive); in assay [3] it was -52.7% (inactive); in assay [7], 0.693% (inactive); in assay [8], -16.2% (inactive). For the same molecule, the inhibition of aggregation in assay [2] was 11.2% (inactive). Further, the nuclei count in assay [2] is 93.2%; in assay [3], 106%. Also, in assay [4], the fluorescence slope was -0.489 (inactive). Also, in assay [5], the NADPH fluorescence slope is -5.1e-05 (inactive). For the same molecule, the slope in assay [6] is 0.0044 (inactive).
Turning to `N#CCCN1CCN(S(=O)(=O)c2ccc(S(=O)(=O)NC3CCCCC3)cc2)CC1`, the cell count in assay [1] was 645. Moreover, the inhibition is -2.4% (inactive) in assay [1], -47.2% (inactive) in assay [3], 14.1% (inactive) in assay [7] and 32.4% (inactive) in assay [8]. In addition, the inhibition of aggregation in assay [2] is -20.2% (inactive). Besides, the nuclei count in assay [2] turned out to be 124%; in assay [3], 115%. Besides, the fluorescence slope in assay [4] is -0.584 (inactive). Further, the NADPH fluorescence slope in assay [5] is -4.3e-06 (inactive). Moreover, in assay [6], the slope is 0.00631 (inactive).
Regarding `Cc1ccccc1C1CC(c2ccccc2)Nc2ncnn21` (centres undefined), the cell count in assay [1] came out at 561. The inhibition in assay [1] was 0% (inactive); in assay [3] it was -47% (inactive); in assay [7], 3.07% (inactive); in assay [8] it was 15.7% (inactive). Further, in assay [2], the inhibition of aggregation is -26.3% (inactive). Further, the nuclei count in assay [2] was found to be 92.1%; in assay [3], 108%. Further, the fluorescence slope in assay [4] is -0.528 (inactive). For the same molecule, the NADPH fluorescence slope in assay [5] was -1.4e-06 (inactive). Moreover, in assay [6], the slope is 0.00646 (inactive).
Take `O=C(CCn1c(=S)[nH]c2cc3c(cc2c1=O)OCO3)N1CCN(C2CCCCC2)CC1`: in assay [1], the cell count came out at 473. Further, the inhibition in assay [1] was 4.3% (inactive); in assay [3], 28.2% (inactive); in assay [7], 3.29% (inactive); in assay [8], 33.1% (inactive). In assay [2], the inhibition of aggregation was 4.1% (inactive). The nuclei count in assay [2] was determined as 129%; in assay [3], 85.3%. Further, the fluorescence slope in assay [4] was -0.476 (inactive). In addition, the NADPH fluorescence slope in assay [5] was -9.8e-07 (inactive). The slope in assay [6] is 0.00668 (inactive).
Take `COc1ccc(C(c2nnnn2C2CCCC2)N2CCN(C3CCCC3)CC2)cc1OC` (centres undefined): the cell count in assay [1] came to 263. In addition, the inhibition is 17.5% (inactive) in assay [1], 2% (inactive) in assay [3], 12.8% (inactive) in assay [7] and 18.8% (inactive) in assay [8]. For the same molecule, the inhibition of aggregation in assay [2] was 8.8% (inactive). For the same molecule, the nuclei count in assay [2] was found to be 104%; in assay [3], 88.5%. Besides, the fluorescence slope in assay [4] was -0.512 (inactive). In assay [5], the NADPH fluorescence slope is -0.000149 (inactive). Further, the slope in assay [6] was 0.00468 (inactive).
On to `CC(C)=CCCC(C)N(C=O)C(C)CCC=C(C)C` (centres undefined), for which, in assay [1], the cell count was 470. In addition, the inhibition is 8.1% (inactive) in assay [1], -144% (inactive) in assay [3], 10.3% (inactive) in assay [7] and -8.14% (inactive) in assay [8]. Also, the inhibition of aggregation in assay [2] was 4.3% (inactive). In addition, the nuclei count in assay [2] was found to be 98.2%; in assay [3], 126%. For the same molecule, in assay [4], the fluorescence slope is -0.598 (inactive). Also, the NADPH fluorescence slope in assay [5] was -1.6e-06 (inactive). Further, the slope in assay [6] is 0.00568 (inactive).
With `CCOC(=O)Cc1nnc2c(Nc3ccccc3F)nc3nonc3n12`, in assay [1], the cell count is 631. Moreover, the inhibition was -9.1% (inactive) in assay [1], -38.4% (inactive) in assay [3], 7.74% (inactive) in assay [7] and -15.3% (inactive) in assay [8]. Besides, the inhibition of aggregation in assay [2] is -25.8% (inactive). Moreover, the nuclei count in assay [2] is 119%; in assay [3], 142%. Besides, the fluorescence slope in assay [4] is -0.582 (inactive). Moreover, in assay [5], the NADPH fluorescence slope is -7e-06 (inactive). Besides, the slope in assay [6] was 0.00616 (inactive).
As to `CC(C)(C)C1CCc2[nH]nc(C(=O)O)c2C1` (centres undefined), the cell count in assay [1] stood at 814. The inhibition is -2.8% (inactive) in assay [1], 2% (inactive) in assay [3], 12.4% (inactive) in assay [7] and 16% (inactive) in assay [8]. Further, the inhibition of aggregation in assay [2] is 0% (inactive). In addition, the figures for the nuclei count in assay [2] and in assay [3] were 104% and 121%, respectively. Further, the fluorescence slope in assay [4] is -0.607 (inactive). For the same molecule, the NADPH fluorescence slope in assay [5] was 1.9e-05 (inactive). Besides, the slope in assay [6] was 0.00808 (inactive).
With `O=C(COc1ccccc1Cl)NCCCN1CCOCC1`, the cell count in assay [1] was determined as 458. The inhibition is 5.4% (inactive) in assay [1], -11.3% (inactive) in assay [3], 10.2% (inactive) in assay [7] and 18.2% (inactive) in assay [8]. Moreover, the inhibition of aggregation in assay [2] was 0% (inactive). Moreover, the figures for the nuclei count in assay [2] and in assay [3] were 117% and 126%, respectively. In addition, in assay [4], the fluorescence slope was -0.509 (inactive). Further, in assay [5], the NADPH fluorescence slope was -5.8e-05 (inactive). In assay [6], the slope was 0.00528 (inactive).
Take `Cc1ccc(-c2noc(C3CCCN(C(=O)c4ccccc4)C3)n2)o1` (centres undefined): in assay [1], the cell count worked out at 490. For the same molecule, the inhibition was 5.2% (inactive) in assay [1], -102% (inactive) in assay [3], -20% (inactive) in assay [7] and -111% (inactive) in assay [8]. The inhibition of aggregation in assay [2] was -19.1% (inactive). Also, the figures for the nuclei count in assay [2] and in assay [3] were 112% and 125%, respectively. The fluorescence slope in assay [4] is -0.372 (inactive). For the same molecule, the NADPH fluorescence slope in assay [5] was -1.7e-05 (inactive). Further, in assay [6], the slope is 0.00371 (inactive).
